Whole data set: some 39,000 sequences, median “fluorescence intensity (a.u.)” near 4,300, cut for the highest 2% near 39,000. The list comes from a sample in which the highest values are over-represented; it also holds similar and randomly drawn sequences.

The assay has as its target T1, OsSMF1 (Oryza sativa, UniProt Q6ZLB0 1-436).
T1 sequence: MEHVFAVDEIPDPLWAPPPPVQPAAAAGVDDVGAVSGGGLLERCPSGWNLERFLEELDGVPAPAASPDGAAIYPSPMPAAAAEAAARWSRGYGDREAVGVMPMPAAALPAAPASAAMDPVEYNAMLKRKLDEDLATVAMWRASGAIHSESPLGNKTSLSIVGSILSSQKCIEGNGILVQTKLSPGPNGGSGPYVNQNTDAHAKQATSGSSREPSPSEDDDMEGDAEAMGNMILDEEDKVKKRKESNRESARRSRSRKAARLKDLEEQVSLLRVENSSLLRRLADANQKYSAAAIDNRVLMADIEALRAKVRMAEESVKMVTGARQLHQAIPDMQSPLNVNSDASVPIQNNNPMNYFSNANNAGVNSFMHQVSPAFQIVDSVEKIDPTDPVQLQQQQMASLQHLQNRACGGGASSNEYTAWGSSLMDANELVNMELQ
In words: protein-binding microarray (RPBM); PBS, 2% BSA, 51.3 ng/ul salmon testes DNA, 50 uM zinc acetate, 200 nM TF, 25 C, 1 h; high values mean tight binding. As to conditions: protein: recombinant; tags: N-terminal polyhistidine and DsRed monomer fusion (pET32a); chain copies: 2; label: CyDye5-dUTP incorporated in the synthesized complementary strand; 3' TTTTT single-stranded linker to array surface; dsDNA, one strand shown. Put shortly:
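Transcription factors were made in E. coli BL21-CodonPlus as N-terminal fusions to a polyhistidine tag and DsRed, then purified on Ni–NTA. After primer extension with Cy5-dUTP and blocking with 2% BSA, a custom Agilent array was exposed for 1 h at 25 °C to 200 nM protein in PBS, 2% BSA, salmon testes DNA and 50 µM zinc acetate. Washed arrays were scanned on an Axon 4000B, and the binding signal is per-feature fluorescence intensity in arbitrary units.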
Turning to “GCACATCGCGCTCGCCGAAGCAGAACCACGCGGCCACCGGCGGAGTCACCTAGTGCAG”, the binding signal was 3240 fluorescence intensity (a.u.). The same measure for “TAACCATGTAATTCCTCTGAAAATCCACAGATGAACTAGCCGGAGTCACCTAGTGCAG”: 3360 fluorescence intensity (a.u.); for “TGTTGTGCTGGTTGGTTCCAGATCTAACAGTGACAGTGCGCGGAGTCACCTAGTGCAG”: 4380 fluorescence intensity (a.u.).

In the case of “CGGTGCGAGGTACTACGTCAAGGCGTACGAGGCCAGGTACCGGAGTCACCTAGTGCAG”, the binding signal was 3140 fluorescence intensity (a.u.). The same measure for “CCTTTCCGATTACGTGTTGGACCTTGACCCTAGGCCATATCGGAGTCACCTAGTGCAG”: 49700 fluorescence intensity (a.u.). The same measure for “CCTCTGGCATCCATTATTGAGTTTATTAATCCTCCATCCTCGGAGTCACCTAGTGCAG”: 26300 fluorescence intensity (a.u.); for “CACCTAGCATGCATAGGACGAGGCATTTAATTTTACTTATCGGAGTCACCTAGTGCAG”: 22000 fluorescence intensity (a.u.). The same measure for “TTTTATTTCTACTGCCACGTAGGTGCCACGTCAACGCCACCGGAGTCACCTAGTGCAG”: 49800 fluorescence intensity (a.u.); for “GCCAGGTGGGCTGGCGCTGAGTGTCCCACGGTCAGCGCCACGGAGTCACCTAGTGCAG”: 4010 fluorescence intensity (a.u.).

For “TTTATTTCTACCGCCACGTAGGTGCCATGTCAATGTCACGCGGAGTCACCTAGTGCAG”, the binding signal is 14300 fluorescence intensity (a.u.).

In the case of “GAGTTGTGCAGCCAAGTCAGCTGCACATGGGGAACAAGCGCGGAGTCACCTAGTGCAG”, the binding signal is 6520 fluorescence intensity (a.u.). The same measure for “TGAGCCACGCACTGAACACGACCGTTCGATCCCCTCAAGGCGGAGTCACCTAGTGCAG”: 3810 fluorescence intensity (a.u.); for “GCATCGCCATCGCCGCGTGGTGGCGCACCATTCGCGTCACCGGAGTCACCTAGTGCAG”: 5300 fluorescence intensity (a.u.). To “TGCATGTACGATACTGGAGCTGATCCTCGCCATCATATCCCGGAGTCACCTAGTGCAG” belongs 3160 fluorescence intensity (a.u.). To “CCGCTCGTCGATTAGCCGGCCACGCCTCCCGCTCGTGAAGCGGAGTCACCTAGTGCAG” belongs 3680 fluorescence intensity (a.u.); to “TAACCATGGTCTTGCCTACGTGGCGTGCCACGTAGACGATCGGAGTCACCTAGTGCAG”, 34300 fluorescence intensity (a.u.); to “TCGGATCGAATTGCCACGTAAGCGCCACGTCGATGCCACACGGAGTCACCTAGTGCAG”, 33000 fluorescence intensity (a.u.). For the sequence “CAGTTAACCACCTAACTGATCAAACTCATTCATGTCACTCCGGAGTCACCTAGTGCAG”, the binding signal was 5110 fluorescence intensity (a.u.).

As to “TTGGGCGAGGTAGAGGCGGCGCCGGTGTCATCACCGTCGTCGGAGTCACCTAGTGCAG”, the binding signal is 5140 fluorescence intensity (a.u.). The same measure for “TGCTGATGTTGCTGCTAAAATTGCACCATTGTTGTGTAACCGGAGTCACCTAGTGCAG”: 40700 fluorescence intensity (a.u.); for “ACATACATATATATATATATATATACATACATATATATATCGGAGTCACCTAGTGCAG”: 3740 fluorescence intensity (a.u.); for “AAAAGCAAAAGCAAAAGAAACACGTCCTTATTCCTCTCTCCGGAGTCACCTAGTGCAG”: 3910 fluorescence intensity (a.u.). The same measure for “AGCTCAGCTCTCTCTGCTCTGCTCTTTGCTCGATAACGACCGGAGTCACCTAGTGCAG”: 33600 fluorescence intensity (a.u.).

With “TTGTGGTACGATACTAGTACTACTAGTAGACTAGTAGCAGCGGAGTCACCTAGTGCAG”, the binding signal was 3260 fluorescence intensity (a.u.). The same measure for “CCACGGGCTACAAAGCACGCGCGTCACTCGCTCTCGCGGCCGGAGTCACCTAGTGCAG”: 4390 fluorescence intensity (a.u.); for “CTCTGCACAATTGCACCAACCCCAAAGCTTGGCTAAGCTCCGGAGTCACCTAGTGCAG”: 51000 fluorescence intensity (a.u.); for “GGGGTGCTTCACAAATCCCCTTGCGTACATGAGGTGTTTTCGGAGTCACCTAGTGCAG”: 3320 fluorescence intensity (a.u.).

As to “TGAGAGGTCTACATCATTACATGTCAAGACAAGACTACCACGGAGTCACCTAGTGCAG”, the binding signal is 4540 fluorescence intensity (a.u.).

Take “GACGACTGCTGGTACACGGACATGAGGCTGCAGCCGACGACGGAGTCACCTAGTGCAG”: the binding signal was 3480 fluorescence intensity (a.u.). As to “GTATTGTGTGTATTTATACATCATGAAAGAATAGAATAAACGGAGTCACCTAGTGCAG”, the binding signal was 28600 fluorescence intensity (a.u.). The same measure for “ACACTCCAGCATAGTTAATGTTTACTGCTAGGAGGATTCACGGAGTCACCTAGTGCAG”: 25600 fluorescence intensity (a.u.). To “CGGACGTCCCACACGCTTGGTGTCACGACGAGAGGAACCTCGGAGTCACCTAGTGCAG” belongs 3450 fluorescence intensity (a.u.); to “CGATTTACTTCAAATTTTAGAGGATCAGATCCGACGAAATCGGAGTCACCTAGTGCAG”, 42900 fluorescence intensity (a.u.); to “TTTACATGTGTAGATCTAATGATGTGTTAATGCTAGTATACGGAGTCACCTAGTGCAG”, 4500 fluorescence intensity (a.u.).

With “GGCCAGGATGATCGAGCACTTGGTTGTGACACAGAGGGTGCGGAGTCACCTAGTGCAG”, the binding signal was 3220 fluorescence intensity (a.u.). To “CGACATTAAAGATTATGAATATTATGGGCAAATATAGGTCCGGAGTCACCTAGTGCAG” belongs 57600 fluorescence intensity (a.u.). To “GCGAACACTGAGGTGTTGACGTTGCGCTCCGCCTCGCTGTCGGAGTCACCTAGTGCAG” belongs 3840 fluorescence intensity (a.u.).

In the case of “CACAACTTTTGATTTCAGGACATATGTGTTCAGCTTTCCTCGGAGTCACCTAGTGCAG”, the binding signal was 3370 fluorescence intensity (a.u.).

Turning to “AGAAGGGGAGAAAAGGAAACCGATCTCGGTCATGGCCACGCGGAGTCACCTAGTGCAG”, the binding signal is 50900 fluorescence intensity (a.u.).

For “CTGCAGCAAACGACCAGCCATGTCACAGGTTGTGAAGGTCCGGAGTCACCTAGTGCAG”, the binding signal is 4600 fluorescence intensity (a.u.). As for “GTGGCATTGACGTGGCGCTTACGTGTCAATTCTACTCCGGCGGAGTCACCTAGTGCAG”, the binding signal was 44200 fluorescence intensity (a.u.). The same measure for “GACACAAACAAAATCGAGAAGATGGCATACCTACCATACACGGAGTCACCTAGTGCAG”: 22800 fluorescence intensity (a.u.); for “GTATTGAGAATTGTATGACTAATCAATGTTGCCTTACTTACGGAGTCACCTAGTGCAG”: 5200 fluorescence intensity (a.u.).

Values taken from article PMC7819943, “Rice protein-binding microarrays: a tool to detect cis-acting elements near promoter regions in rice”.
